The values below come from PubChem BioAssay (NCI).

Several values for one entry are separate records, joined by “and”; a condition that tells them apart may be missing. Identical values can stand only once. About 83,000 compounds went through this panel and 20% of them were active in at least one assay; those are over-represented in the sample as a whole.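 Testing used 96-well plates and a 48-hour single-concentration exposure. Example: -40 means 40% of the starting cells died.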 A number with no mark means an inactive call. Activity calls are given as the source filed them. The calls were made as follows: active = growth percent below 10; inactive = the rest.

Test systems include HCT-15 colon; HT29 colon; SNB-75 CNS; SNB-19 CNS; U251 CNS; PC-3 prostate; SK-MEL-5 melanoma; UACC-62 melanoma; LOX IMVI melanoma; SK-MEL-28 melanoma; EKVX NSCLC; SN12C renal; UO-31 renal; TK-10 renal; ACHN renal; CAKI-1 renal; A498 renal; CCRF-CEM leukemia; MOLT-4 leukemia; SK-MEL-2 melanoma.
Test in all cases: NCI-60 one-dose screen, 48 h (100 = growth as untreated, 0 = no growth, -100 = all killed)
Details in all cases: 10 µM unless noted

With `O=C1Nc2ccccc2/C1=C/c1cccn1CCCCCn1c2ccccc2c(=O)c2ccccc21`, the growth in the assay with HCT-15 colon was 28.9%; with HT29 colon it was 89.5%; in the assay on SNB-75 CNS, 86.7%; with SNB-19 CNS it was 95.3%; with U251 CNS, 93.4%; in the assay on PC-3 prostate it was 42%. The growth in the assay with SK-MEL-5 melanoma was 32.2%; with UACC-62 melanoma it was 48.2%; in the assay on LOX IMVI melanoma, 80.3%; in the assay with SK-MEL-28 melanoma, 88.1%; with EKVX NSCLC it was 71.8%; with SN12C renal, 97.1%. The growth in the assay with UO-31 renal was 49.3%; in the assay on TK-10 renal, 93.8%; in the assay with ACHN renal, 55.1%; in the assay with CAKI-1 renal, 65.9%; in the assay on A498 renal, 108%; in the assay on CCRF-CEM leukemia, 44.9%. Also, the growth in the assay with MOLT-4 leukemia is 46%.
`Nc1ccccc1SC(CC(=O)c1ccccc1)c1ccc([N+](=O)[O-])cc1` (stereo not given): the growth is 87.7% and 59% in the assay with HCT-15 colon; 19.7% and 39.1% in the assay on HT29 colon; 84.6% and 80.8% in the assay with SNB-75 CNS; 93.2% and 101% in the assay on SNB-19 CNS; 62.6% and 57.4% in the assay on U251 CNS; 70.9% and 59.6% in the assay with PC-3 prostate. Moreover, the growth was 105% in the assay with SK-MEL-5 melanoma; 90.9% and 84.5% in the assay with UACC-62 melanoma; 41.7% and 45.5% in the assay with LOX IMVI melanoma; 94.4% and 99.6% in the assay on SK-MEL-28 melanoma; 137% and 87.4% with SK-MEL-2 melanoma; 94% and 92.5% with SN12C renal. The growth in the assay with UO-31 renal is 55.1% and 39.2%; in the assay on TK-10 renal, 118% and 109%; in the assay on CAKI-1 renal, 70.2% and 91.7%; with A498 renal it was 94.6% and 99.5%; with CCRF-CEM leukemia it was 69.2% and 51.9%; in the assay with MOLT-4 leukemia, 82.3% and 61.6%.
`CCCCCCCCCCCCC[C@H](O)C[C@H](O)[C@H](C)N`: the growth in the assay on HCT-15 colon is 97.8% [1.25 µM]; with HT29 colon, 103% [1.25 µM]; in the assay with SNB-75 CNS, 129% [1.25 µM]; with SNB-19 CNS, 104% [1.25 µM]; in the assay with U251 CNS, 85.2% [1.25 µM]; in the assay on PC-3 prostate, 97% [1.25 µM]. Further, the growth was 97.6% [1.25 µM] in the assay on SK-MEL-5 melanoma; 113% [1.25 µM] in the assay on UACC-62 melanoma; 90.8% [1.25 µM] with LOX IMVI melanoma; 115% [1.25 µM] in the assay with SK-MEL-28 melanoma; 99.4% [1.25 µM] in the assay with EKVX NSCLC; 105% [1.25 µM] with SN12C renal. In addition, the growth in the assay with UO-31 renal is 112% [1.25 µM]; in the assay with TK-10 renal, 137% [1.25 µM]; with ACHN renal, 102% [1.25 µM]; in the assay with CAKI-1 renal it was 110% [1.25 µM]; with A498 renal, 93.7% [1.25 µM]; in the assay with CCRF-CEM leukemia it was 25% [1.25 µM]. Also, the growth in the assay with MOLT-4 leukemia is 51.7% [1.25 µM].
`CCNC(=O)Nc1ncccc1OCc1ccc(F)cc1`: the growth with HCT-15 colon was 99.7%; in the assay with HT29 colon, 95.5%; with SNB-75 CNS it was 102%; in the assay with SNB-19 CNS, 102%; with U251 CNS, 96.8%; with PC-3 prostate it was 103%. Also, the growth is 101% in the assay with SK-MEL-5 melanoma; 94.6% in the assay with UACC-62 melanoma; 94.6% with LOX IMVI melanoma; 113% in the assay on SK-MEL-28 melanoma; 102% with EKVX NSCLC; 107% in the assay with SN12C renal. The growth was 93.7% with UO-31 renal; 92.8% in the assay on TK-10 renal; 108% in the assay on ACHN renal; 90.1% in the assay on CAKI-1 renal; 88.3% in the assay with A498 renal; 101% with CCRF-CEM leukemia. In the assay with MOLT-4 leukemia, the growth is 98%.
`O=C1OCC2=C1C(c1cccc(C(F)(F)F)c1)c1cc3c(cc1N2CCO)CCC3` (stereo not given): the growth in the assay on HCT-15 colon was 6.24% (active); with HT29 colon, 1.24% (active); in the assay with SNB-75 CNS, 46%; in the assay with SNB-19 CNS it was 23%; in the assay on U251 CNS, 12.4%; in the assay with PC-3 prostate, 21.7%. Besides, the growth in the assay with SK-MEL-5 melanoma was 0.201% (active); in the assay on UACC-62 melanoma, 41.7%; with LOX IMVI melanoma it was 16.5%; in the assay on SK-MEL-28 melanoma, 52.8%; with SK-MEL-2 melanoma, 9.34% (active); in the assay on SN12C renal it was 24.9%. Also, the growth was 35.5% in the assay on UO-31 renal; 53.9% with TK-10 renal; 23.4% in the assay on ACHN renal; 26.9% with CAKI-1 renal; 1.23% (active) in the assay with A498 renal; 7.83% (active) with MOLT-4 leukemia.
Regarding `N#C/C(=C\c1ccccc1Cl)c1cc2ccccc2[nH]1`, the growth in the assay on HCT-15 colon was 81.4%; with HT29 colon it was 97.7%; in the assay on SNB-75 CNS, 83%; in the assay with SNB-19 CNS, 93.1%; with U251 CNS, 85.8%; with PC-3 prostate it was 80.5%. The growth in the assay on SK-MEL-5 melanoma was 85.9%; with UACC-62 melanoma it was 76.5%; with LOX IMVI melanoma, 92.4%; with SK-MEL-28 melanoma it was 99%; in the assay on SK-MEL-2 melanoma, 114%; with SN12C renal, 92.4%. For the same compound, the growth is 69.7% with UO-31 renal; 130% in the assay on TK-10 renal; 84.7% with ACHN renal; 73.1% with CAKI-1 renal; 98.6% in the assay with A498 renal; 77.1% in the assay with MOLT-4 leukemia.
As to `Fc1ccccc1-c1cnn2cc(-c3ccccc3)cnc12`, the growth in the assay with HCT-15 colon is 90.5%; in the assay with HT29 colon it was 105%; in the assay on SNB-75 CNS it was 81.7%; in the assay on SNB-19 CNS, 94.1%; in the assay with U251 CNS, 98.9%; in the assay on PC-3 prostate, 88.5%. Also, the growth in the assay on SK-MEL-5 melanoma was 101%; in the assay on UACC-62 melanoma it was 91.5%; in the assay with LOX IMVI melanoma it was 98.7%; with SK-MEL-28 melanoma, 113%; in the assay on EKVX NSCLC it was 103%; in the assay on SN12C renal it was 92.1%. Besides, the growth was 85.6% in the assay on UO-31 renal; 104% in the assay with TK-10 renal; 101% with ACHN renal; 88.8% in the assay with CAKI-1 renal; 87.8% with A498 renal; 93.3% in the assay on CCRF-CEM leukemia. For the same compound, the growth in the assay with MOLT-4 leukemia was 98.1%.
